High-throughput results (PubChem BioAssay)
Only some compounds are listed: those with a hit (about 2.4% of all), similar ones and a draw of the others.
zVAD death inh = L929 zVAD cell death inhibition | viability rescue, % at 10 µM | L929 zVAD necroptosis rescue, ATP luminescence, 24 h; with zVAD 60 µM | AID 1377 | actives 0.38% (n = 220,000);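 active means activation, scaled between plate controls, above about 75%, limit read from the data; inactive means activation under that limit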
Redox H2O2 prof = compounds producing H2O2 with reducing agent – biochemical, NIH compound library profiling, artefact control for MLSCN library redox annotation, primary screen; activation, % at 10 µM; actives 0.03% (n = 200,000); AID 878; DTT-dependent redox cycling H2O2, phenol red/HRP absorbance; 100% = 100 µM peroxide control, 0% = buffer;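 active means activation of at least 50% relative to the plate's high and low controls in the primary single-dose screen; inactive means activation below 50%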;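 further: compound incubated with DTT at 0.8 mM final as the reducing agent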
WT yeast gro inh = growth inhibition of WT yeast, mitochondrial fusion screen; mitochondrial fusion phenotypic screen, WT strain; AID 1362; actives 2.1% (n = 190,000); inhibition, % at 10 µM; in the data active means inhibition above about 58%; tested in S. cerevisiae
PERK inh = human PERK inhibition, primary cell-based screen; actives 0.17% (n = 220,000); AID 1416; inhibition, % at 5.6 µM; CHO PERK-DD fusion, SEAP luminescence translation reporter;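 active means inhibition above the mean inhibition of all tested compounds plus 3 SD, set separately per screening campaign, cut at about 2.9% in these data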;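 further: PERK kinase domain activated by AP20187 dimerizer at 100 nM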
PKD1 inh = blocks activity of human protein kinase D1. AID 797. Q15139. inhibition, % (concentration not given with the values). PKD1 kinase fluorescence polarization assay. actives 0.056% (n = 200,000); in the data active means inhibition above about 50%
TNF necrop inh = inhibitors of TNF-alpha induced necroptosis in Jurkat FADD-/- cells. Jurkat FADD-/- TNF necroptosis rescue, ATP luminescence, 24 h; 0 = TNF only, 100 = no-TNF cells. activation (protection from cell death), % at 10 µM. actives 0.068% (n = 220,000). AID 463075;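 active means activation, meaning protection from cell death, of at least 50% relative to plate controls; inactive means activation below 50%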;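 further: necroptosis triggered by 40 ng/mL TNF-alpha added together with compound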
Large screens that a line does not name were inactive.

Cc1nc2cc(-c3ccc(Cl)cc3)nn2c(C)c1CCC(=O)NC(C)c1ccc2c(c1)OCCO2 (stereo not drawn)	WT yeast gro inh 71 (no result: zVAD death inh)
Cc1cccc(C(=O)CC(=O)c2cc(Cl)ccc2O)c1	WT yeast gro inh 61
CS(=O)(=O)NCc1nnc(SCc2ccc(C(F)(F)F)cc2)o1	none (no result: Redox H2O2 prof, WT yeast gro inh, PKD1 inh)
CCOC(=O)c1sc(NC(=O)Nc2ccc(Cl)cc2)cc1C	WT yeast gro inh 85
CNC(=S)N1CCN(c2nc3ccccc3s2)CC1	none
Cc1ccc(CNCC(O)(c2ccccc2)c2ccc(F)cc2)cc1 (stereo not drawn)	WT yeast gro inh 75
C/C(=N\Nc1nc(N2CCCCCC2)nc(N2CCCCCC2)n1)c1ccccc1	WT yeast gro inh 65
COc1cccc(N2CCN(CC(=O)Nc3ccc(SC(F)F)cc3)CC2)c1	WT yeast gro inh 63
CCOC(=O)c1sc(NC(=O)c2ccc(Cl)s2)cc1C	none
COCC(=O)Nc1nnc(-c2ccc(C(C)(C)C)cc2)s1	WT yeast gro inh 70
CC(C)Oc1ccccc1/C=N/Nc1ccccc1[N+](=O)[O-]	none
O=C(NCc1ccc2c(c1)OCO2)c1cccc(C(=O)NCc2ccc3c(c2)OCO3)c1	none
Cc1ccc(C(=O)OCCN2CCN(c3ncc(C(F)(F)F)cc3Cl)CC2)cc1	WT yeast gro inh 67
CCCC(=O)N=c1sc2c(OC)ccc(OC)c2n1C	none (no result: Redox H2O2 prof, WT yeast gro inh, PKD1 inh)
COc1cc(OC)nc(Oc2ccccc2C(=O)Oc2ccc(F)cc2Cl)n1	WT yeast gro inh 69
C[C@H](NC(=O)c1ccccc1)C(=O)Nc1nc(-c2ccccn2)cs1	none
CCOC(=O)C1CCN(c2nc(-c3ccc(C)cc3)nc3ccccc23)CC1	WT yeast gro inh 71
CC(C)c1ccc(NC(=S)NNC(=O)c2cccs2)cc1	none
CCCCN(CCCC)c1ncnc2nc[nH]c12	WT yeast gro inh 78
COc1ccc(Oc2ccc(NC(=O)c3ccccc3C)cc2)cc1	none
O=C(C1=C[C@H](c2ccccc2)C[C@H](OCc2ccc(CO)cc2)O1)N1CCN(Cc2ccc3c(c2)OCO3)CC1	none
S=c1[nH]nc(C2CC2c2ccc(Cl)cc2)n1-c1ccc(Cl)cc1 (stereo not drawn)	WT yeast gro inh 76
N#Cc1c(NC(=S)NC(=O)C2CCCC2)sc2c1CCCCC2	WT yeast gro inh 66
COc1ccc(NC(=O)Nc2nc(C)cc(C)n2)c(OC)c1	none (no result: Redox H2O2 prof, WT yeast gro inh, PKD1 inh)
COc1ccc(S(=O)(=O)Nc2cccnc2)cc1	none (no result: Redox H2O2 prof, WT yeast gro inh, PKD1 inh)
O=C(c1ccccn1)N1N=C2/C(=C/c3ccc(F)cc3)CCCC2C1c1ccc(F)cc1 (stereo not drawn)	WT yeast gro inh 74
Cc1ccc(SCCNC(=S)Nc2ccccc2)cc1	WT yeast gro inh 74
CC12CCC(c3c(C(=O)N4CCOCC4)nn(-c4ccccc4)c31)C2(C)C (stereo not drawn)	none
O=C(Cn1cnc([N+](=O)[O-])n1)NCc1ccccc1	none
O=C1OC(c2ccc(F)cc2)=C/C1=C\c1ccc([N+](=O)[O-])o1	WT yeast gro inh 85
O=C(COC(=O)CCc1c[nH]c2ccccc12)NCc1ccc2c(c1)OCO2	none
COc1ccc2[nH]c3c(N4CC(C)OC(C)C4)ncnc3c2c1 (stereo not drawn)	none
Cc1ccc(SCCNC(=S)Nc2cc(C)ccc2C)cc1	WT yeast gro inh 75
O=C(OCC1OC2OC3(CCCCC3)OC2C2OC3(CCCCC3)OC12)c1ccccc1 (stereo not drawn)	WT yeast gro inh 74
CC(C)/C(=N/Nc1ccccc1[N+](=O)[O-])c1ccccc1	WT yeast gro inh 64
COc1ccc(C(O)(C(=O)NNc2ccc(C)cc2)c2cccs2)cc1 (stereo not drawn)	none
Cc1cccc(N(C)C(=S)Oc2ccc3ccccc3c2)c1	WT yeast gro inh 62
CC12CCC(c3c(C(=O)O)nn(-c4ccc(F)cc4)c31)C2(C)C (stereo not drawn)	WT yeast gro inh 59
O=C1N=c2ccccc2=C1c1sc(=S)n(NC(=O)c2ccccc2)c1O	none (no result: Redox H2O2 prof, WT yeast gro inh, PKD1 inh)
